These results are taken from PubChem BioAssay (Tox21).

Values joined by “and” are separate entries in the source; they are usually repeats but may differ in a detail not shown here. Equal values may be shown once. Inconclusive results are not listed. A call without a number means that no potency is given here. Active and inactive are the calls of the source. Calls come from the whole dose curve; as a rule, active = well fitted cell-killing curve with a large enough effect in the repeat runs; inconclusive = weak or mixed curves, or effect the other way; inactive = no such curve, though single readings can be large or run the other way.
Potency is the fitted concentration of half-maximal effect.

The nature of this experiment: Caspase-3/7 induction in CHO-K1 cells by small molecules, qHTS cell viability counter screen (AID 1346979). Note: nearly all actives have a fitted effect of over 35% in size. As to conditions: CellTiter-Fluor fluorescence, 17 h; series mostly up to 92.4 µM. The source says: National Center for Advancing Translational Sciences [NCATS]
NIH Chemical Genomics Center [NCGC]
U.S. Environmental Protection Agency [EPA]
National Institutes of Environmental Health Sciences [NIEHS]
National Toxicology Program [NTP]
U.S. Food and Drug Administration [FDA]
Apoptosis is a process of programmed cell death and plays a central role in the development of multicellular organisms. It is a highly regulated process and induces cell death by activating caspases, which are the members of cysteine aspartic acid-specific protease (caspase) family. Caspases involved in apoptosis are classified by their mechanism of action as initiator caspases (caspase-2, -8, -9 and -10) and executioner caspases (caspase-3, -6, and -7). Inhibition of apoptosis results in number of cancers, autoimmune diseases, inflammatory diseases and viral infection. To identify small molecule compounds that induce apoptosis, a homogeneous, luminescent Caspase-Glo 3/7 assay was used. Wild type CHO-K1 cells were used to screen Tox21 libraries for identifying caspase-3/7 activity inducers. Also cytotoxicity of the compounds was tested in parallel by measuring the cell viability using CellTiter-Fluor assay system in the same wells.
Tox21 Assay Protocol Summary:
CHO-K1 cells were dispensed at 1,500 per well in 5uL of culture medium into white solid bottom 1536-well plates (Corning Life Sciences, Corning, NY) using a Multidrop Combi (Thermo Scientific, Waltham, MA) dispenser. The assay plates were incubated at 37 C and 5% CO2 for 5hr, and then 23nL of compounds dissolved in DMSO and positive control were transferred using a Pintool station (Wako, San Diego, CA). The assay plates were incubated at 37C and 5% CO2 for 17hr. For cytotoxicity read, after 16hr incubation at 37C, 1uL CellTiter-Fluor reagent (Promega Corporation, Madison, WI) was added to each well of the assay plates using Flying Reagent Dispenser (FRD, Aurora Discovery, San Diego, CA). After 1hr incubation at 37C and 5% CO2, the fluorescence signal was quantified using a ViewLux plate reader (PerkinElmer, Shelton, CT).
Background: Quantitative high-throughput screening tests each substance at several concentrations.
Consider `CC(C)=CCC1C(=O)N(c2ccccc2)N(c2ccccc2)C1=O`, for which the Potency entry was “inactive”.

Consider `COC(=O)C1=C(C)NC(C)=C(C(=O)O[C@@H]2CCCN(Cc3ccccc3)C2)[C@@H]1c1cccc([N+](=O)[O-])c1`, for which the Potency was 29.8 µM (active). Take `OC[C@H]1O[C@@H](n2cnc3c(=S)nc[nH]c32)[C@H](O)[C@@H]1O`: the Potency entry is “inactive”.

As for `C[C@@H](O[C@H]1OCCN(Cc2n[nH]c(=O)[nH]2)[C@H]1c1ccc(F)cc1)c1cc(C(F)(F)F)cc(C(F)(F)F)c1`, the Potency was 29.8 µM (active). The value for `CCOC(C)=O` was “inactive”; that for `C[C@]12CC[C@@H]3c4ccc(O)cc4CC[C@H]3[C@@H]1CC[C@@H]2OC(=O)CCC1CCCC1` was 54.5 µM (active) and 29.8 µM (active); that for `CO[C@]1(NC(=O)CSC(F)F)C(=O)N2C(C(=O)O)=C(CSc3nnnn3CCO)CO[C@H]21` was “inactive”. As for `c1csc(SSc2cccs2)c1`, the Potency was 34.4 µM (active). The value for `CC1(C)S[C@@H]2[C@H](NC(=O)C(c3ccccc3)S(=O)(=O)O)C(=O)N2[C@H]1C(=O)O` (stereo not given in full) was “inactive”; that for `C1C[C@@H]2[C@H]3CC[C@H](C3)[C@@H]2C1` was “inactive”; that for `CCOC(=O)c1ccc(I)cc1` was “inactive”. In the case of `O=C(/C=C/c1ccccc1)OCCc1ccccc1`, the Potency entry is “inactive”. On to `Cc1ccc(CO)cc1`, for which the Potency result is “inactive”.

Turning to `O=C(O)c1cccc(-c2noc(-c3ccccc3F)n2)c1`, the Potency entry was “inactive”. Take `O=C1CCCCCCCCCCOCCCCO1`: the Potency result is “inactive”. Regarding `CC(CCC(=O)O)C(=O)O` (stereo not given), the Potency result was “inactive”. Next, `Nc1ncnc2c1ncn2[C@H]1CC[C@@H](CO)O1`: “inactive”; `CC(CN(C)C)C(C)(O)Cc1ccc(Cl)cc1` (stereo not given): “inactive”. For `C(=C\c1ccccc1)/c1ccccc1`, the Potency result is “inactive”.

Take `O=C1c2ccccc2C(=O)C1c1ccc(Br)cc1`: the Potency entry is “inactive”. For `CC(=O)Nc1ccc(C)cc1C`, the Potency entry was “inactive”. The value for `Nc1cccc2c1CN(C1CCC(=O)NC1=O)C2=O` (stereo not given) was “inactive”. As to `CN(C)CCN1C(=O)c2ccccc2N(C)c2ccccc21`, the Potency result is “inactive”. For `Cc1cccc(N(C)C(=S)Oc2ccc3c(c2)CCC3)c1`, the Potency result was “inactive”. Consider `CC(C)COCC(CN(Cc1ccccc1)c1ccccc1)N1CCCC1` (stereo not given), for which the Potency is 29.8 µM (active). Regarding `NNC(=O)CP(=O)(c1ccccc1)c1ccccc1`, the Potency entry is “inactive”.

With `C[C@H]1c2cccc(O)c2C(O)=C2C(=O)[C@]3(O)C(O)=C(C(N)=O)C(=O)[C@@H](N(C)C)[C@@H]3[C@@H](O)[C@@H]21`, the Potency entry was “inactive”. For `O=c1cc(-c2ccccc2)oc2cc(O)cc(O)c12`, the Potency is 61.1 µM (active). Consider `CC1(CN2CCC(n3c(=O)[nH]c4ccccc43)CC2)OCc2ccccc2-n2cccc21` (stereo not given), for which the Potency is 29.8 µM (active).

On to `CCCCCC[C@@H](O)C/C=C\CCCCCCCC(=O)O`, for which the Potency entry is “inactive”. Next, `O=C1c2ccccc2C(=O)c2c(O)c(O)cc(O)c21`: 48.6 µM (active); `C[C@@H]1CC(=O)NN=C1c1ccc(NN=C(C#N)C#N)cc1`: 11.9 µM (active); `O=C(O)CCc1nc(-c2ccccc2)c(-c2ccccc2)o1`: “inactive”.

For the compound `CCC=CC#N`, the Potency result was “inactive”.

As to `CN(C)CCC=C1c2ccccc2C=Cc2ccccc21`, the Potency entry is “inactive”. `CCC1CO1` (stereo not given): the Potency entry was “inactive”. With `O=C(OC(=O)c1ccccc1)c1ccccc1`, the Potency entry was “inactive”.

For the compound `CC(C)=CCC/C(C)=C/CC/C(C)=C/CCC(=O)OC/C=C(\C)CCC=C(C)C`, the Potency result was “inactive”. Turning to `c1ccc2c(c1)CCc1ccccc1N2`, the Potency result was “inactive”. With `O=C(O)CCCCCCCCCCCBr`, the Potency entry was “inactive”.
